The values that follow come from PubChem BioAssay AID463173 (ICCB-Longwood Screening Facility, Harvard Medical School, 2010).

Molecules are shown by their SMILES. Screen size: about 52,000 compounds; about 1,700 (3.3%) were called active. Cut-off read from the data, not from the text of the source: active = survival mostly below about 52% (no sharp cut-off); inactive = mostly above about 56%. This excerpt belongs to a sample that is enriched for actives.

The test system of this experiment is Wild type. The experiment is described as follows: growth inhibition of S. aureus wild type versus tarO mutant, primary screen, teichoic acid synthesis inhibitors, RN4220, OD600 (AID 463173). To be noted: S. aureus RN4220 wild type/DeltatarO growth, OD600, 18 h, hits give low values, screened at 18.75 µg/mL (by protocol).
Consider `COc1ccc(Cn2c(SC)nc3ccccc32)cc1`, for which the survival was 108% (inactive).
For the molecule `CCCN(c1ccc(C(C)C)cc1)S(=O)(=O)c1ccc2c(c1)oc(=O)n2CC(=O)OCC`, the survival is 73% (inactive).
On to `COc1ccccc1CNc1nc2ccccc2c2nc(-c3cccc(C)c3)nn12`, for which the survival was 9% (active).
`CCOc1ccc(-c2cc(C(=O)NCCc3ccccc3)c3c(-c4ccc(C)cc4)[nH]nc3n2)cc1`: the survival is 128% (inactive).
With `O=C(CSc1n[nH]c(-c2ccccc2)n1)NCCCc1ccccc1`, the survival is 69% (inactive).
Turning to `COC(=O)c1ccc(NC(=O)CN2CCCN(Cc3ccc(Cl)cc3)S2(=O)=O)cc1`, the survival was 110% (inactive).
For `Fc1ccc(NCc2nc3ccccc3n2CCOc2ccccc2Cl)cc1`, the survival was 95% (inactive).
`COc1ccc(NC(=O)CSc2nc3ccccc3nc2N2CCOCC2)c(OC)c1`: the survival is 65% (inactive).
For `N#Cc1c(-n2ncnc2-c2cccc(Br)c2)sc2c1CCCCC2`, the survival was 45% (inactive).
On to `CCOc1ccc(S(=O)(=O)N(CC(=O)NCc2ccccc2OC)c2ccccc2)cc1`, for which the survival was 58% (inactive).
Turning to `OCc1cnc(SCc2ccc(F)cc2)n1Cc1ccc(F)cc1`, the survival is 85% (inactive).
In the case of `CCS(=O)(=O)c1nnnn1-c1ccccc1`, the survival is 1% (active).
Consider `Cc1oc2ncn(CC(C)C)c(=O)c2c1C(=O)N(CCN(C)C)Cc1ccccc1`, for which the survival is 99% (inactive).
Consider `CCCCSc1nc(-c2ccc(OC)cc2)ccc1C#N`, for which the survival was 28% (inactive).
On to `Cc1ccc(C2c3c(-c4ccccc4O)n[nH]c3C(=O)N2CCc2ccccc2)cc1` (configuration not stated), for which the survival is 58% (inactive).
On to `COc1ccc(CCN2C(=O)c3[nH]nc(-c4ccccc4O)c3C2c2ccc(OC)cc2)cc1` (configuration not stated), for which the survival was 58% (inactive).
Consider `CC(=O)Nc1c(C)nn(-c2ccccc2)c1N1CCC(C(=O)Nc2ccc(F)cc2Cl)CC1`, for which the survival is 60% (inactive).
Consider `COc1cccc(C(=O)c2sc(Nc3ccc(F)c(Cl)c3)nc2N)c1`, for which the survival was 65% (inactive).
Turning to `COc1ccccc1NC(=O)c1sc2nc(C)c(C(=O)Nc3ccc(C)cc3C)c(-c3ccco3)c2c1N`, the survival is 73% (inactive).
With `COc1cccc(CNC(=O)Cn2c(SCC(=O)Nc3ccc(F)cc3)nc3ccccc32)c1`, the survival is 0% (active).
As for `COc1ccc(CNC(=O)c2cc3c(s2)-c2ccccc2OC3)cc1`, the survival was 92% (inactive).
With `O=C1N(Cc2ccccc2)c2ccc(Cl)cc2C1(O)c1c[nH]c2ccccc12` (configuration not stated), the survival was 53% (inactive).
The value for `CSc1nc(Nc2ccc(C)cc2C)cc(-c2ccccc2)n1` was 50% (inactive); that for `Cc1nc2ccn(Cc3cccs3)c(=O)c2cc1C(=O)NCc1ccc(Br)cc1` was 82% (inactive).
`CCOC(=O)c1cnc2c(ccc3ccccc32)c1Nc1ccc(OC)cc1OC`: the survival is 6% (active).
Turning to `O=C(Nc1ccc(NC(=O)C2CC23CCC3)cc1)C1CC12CCC2` (configuration not stated), the survival was 118% (inactive).
As to `CCC(C)(C)C(=O)Nc1nnc(COC)s1`, the survival was 122% (inactive).
The value for `CCOC(=O)c1cnc2cc(F)c(F)cc2c1Nc1ccccc1O` was 169% (inactive); that for `CCOc1ccccc1NC(=O)N1CCC(N2CCN(Cc3ccccc3)C(=O)C2=O)CC1` was 68% (inactive); that for `Cc1c(Cl)cccc1NC(=O)CCS(=O)(=O)c1ccc2c(c1)CC(=O)N2C` was 85% (inactive).
For the molecule `CC(=O)N1CCc2c(sc3c2c(=O)n(-c2ccccc2)c(=O)n3CC(=O)c2ccc(F)cc2)C1`, the survival was 91% (inactive).
Regarding `CCc1ccccc1NC(=O)CN(c1cccc(C)c1C)S(C)(=O)=O`, the survival was 72% (inactive).
`CCC(CC)N1CCN(S(=O)(=O)c2ccc(NC(C)=O)cc2)CC1`: the survival is 113% (inactive).
The value for `O=S(=O)(c1ccc2nc(N3CCN(c4cccc(Cl)c4)CC3)ccc2c1)N1CCCCC1` was 55% (inactive).
As to `CCCn1c2ccccc2c2cnn(CC(=O)N3CCC(C(=O)OCC)CC3)c(=O)c21`, the survival is 87% (inactive).
For `CC1Cc2ccccc2N1S(=O)(=O)c1nnc(NC(=O)c2cccc(F)c2)s1` (configuration not stated), the survival is 10% (active).
Take `Cc1cc(C)c(S(=O)(=O)NCCc2sc3nc(-c4ccc(F)cc4)nn3c2C)c(C)c1`: the survival was 63% (inactive).
On to `COc1cc(OC)c(NC(=O)c2nn(C)c3c2COc2ccccc2-3)cc1Cl`, for which the survival was 111% (inactive).
Consider `O=C(c1cccs1)c1cn(CCOc2ccccc2Cl)c2ccccc12`, for which the survival is 80% (inactive).
For `COc1ccccc1N1CCN(CCC(=O)Nc2cccc(F)c2)CC1`, the survival was 76% (inactive).
Consider `CCOC(=O)c1cnc2ccc(C(=O)OC)cc2c1Nc1ccc(OCc2ccccc2Cl)cc1`, for which the survival was 129% (inactive).
As for `CC(=O)Nc1nonc1-c1nc2ccccc2n1Cc1ccccc1Br`, the survival is 97% (inactive).
The value for `CCCOC(=O)c1ccc(Cn2nnc3sc4c(c3c2=O)CCC(C)C4)cc1` (configuration not stated) was 77% (inactive); that for `CCc1ccc(C2c3c(-c4cc(C)ccc4O)n[nH]c3C(=O)N2Cc2cccnc2)cc1` (configuration not stated) was 74% (inactive); that for `CCC(C)n1c(SCC(=O)Nc2ccccc2C(=O)OC)nc2ccsc2c1=O` (configuration not stated) was -1% (active).
As to `COc1ccc(-c2nc(CSCC(=O)N3CCN(c4ccccc4)CC3)c(C)o2)cc1`, the survival was 53% (inactive).
The value for `Cc1ccc(-n2nc(-c3ccccc3)c3cnc4cc5c(cc4c32)OCO5)cc1C` was 110% (inactive); that for `COc1ccc(S(=O)(=O)NCC(c2ccc(N(C)C)cc2)N2CCc3ccccc32)cc1` (configuration not stated) was 73% (inactive); that for `Cc1cccc(C)c1OCCn1c(C2CC(=O)N(Cc3ccc(F)cc3)C2)nc2ccccc21` (configuration not stated) was -4% (active).
As to `CC(=O)c1ccc(N2CCN(S(=O)(=O)c3ccc(-c4cc(C(F)(F)F)on4)s3)CC2)cc1`, the survival is 72% (inactive).
Take `CCN(C(=O)c1cc2c(s1)-c1ccccc1OC2)c1cc(Cl)ccc1OC`: the survival was 8% (active).
Regarding `Cc1ccc2nc(Cl)c3cc(C(=O)N4CCCCC4C)sc3c2c1` (configuration not stated), the survival is 21% (inactive).
For the molecule `COc1ccc2[nH]c(=O)c(CN(CCCN3CCOCC3)C(=O)Nc3ccccc3)cc2c1`, the survival was 102% (inactive).
For `Cc1ccc(NC(=O)Cn2c(=O)ccc3cc(S(=O)(=O)N4CCCC4)ccc32)cc1C`, the survival was 88% (inactive).
On to `Cc1cc(C)n(C(=O)CNc2ccccc2Cl)n1`, for which the survival is 103% (inactive).
Consider `COC(=O)c1sccc1S(=O)(=O)N(CC(=O)Nc1ccc(C)c(F)c1)c1ccc(C)c(C)c1`, for which the survival was -1% (active).
`CC(=O)c1ccc(NS(=O)(=O)c2ccc3[nH]c4c(c3c2)CCCC4)cc1`: the survival was 84% (inactive).
The same measure for `O=C(c1ccc2c(c1)N(Cc1ccc(Cl)cc1)C(=O)c1ccccc1S2(=O)=O)N1CCc2ccccc21`: 147% (inactive); for `Clc1cccc(CNc2ncnc3c2nc2n3CCCC2)c1`: 92% (inactive); for `CCc1ccc(-c2cc(C)no2)cc1S(=O)(=O)NCc1ccco1`: 76% (inactive).
For `COc1ccc(-c2nn3c(-c4ccc(OC)cc4)nnc3c3ccccc23)cc1`, the survival is 73% (inactive).
The value for `Cn1c(=O)n(-c2ccc(F)c(Cl)c2)c(=O)c2sc3ccccc3c21` was 96% (inactive).
Take `CC(NC(=O)c1ccccc1)c1n[nH]c(=S)n1C` (configuration not stated): the survival is 109% (inactive).
Take `COc1cccc(Cn2c(SCC(=O)N(C)c3ccccc3)nc3ccccc32)c1`: the survival was -6% (active).
The value for `CCCOc1ccc(C(=O)Nc2ccc3nn(-c4ccc(OC)c(Cl)c4)nc3c2)cc1` was 145% (inactive); that for `COc1ccccc1OCCn1c(C(C)Oc2ccccc2)nc2ccccc21` (configuration not stated) was 76% (inactive).
Turning to `CC1CCCN(S(=O)(=O)c2cc3c4c(c2)CC(=O)N4CCC3)C1` (configuration not stated), the survival was 81% (inactive).
With `Cc1ccc(C)c(NC(=O)Cn2c(=O)n(CC3CCCO3)c(=O)c3ccccc32)c1` (configuration not stated), the survival was 119% (inactive).
Regarding `CC(C)(C)NC(=O)CSc1nc(-c2ccc(F)cc2)cc(C(F)(F)F)n1`, the survival was 78% (inactive).
With `Cc1cc(C)cc(NCc2nnc3n2CCCCC3)c1`, the survival is 85% (inactive).
Turning to `CC(C)CCNC(=O)c1ccc2c(c1)N(C)C(=O)c1ccccc1S2`, the survival is -6% (active).
`CCc1ccc(NC(=O)C2CCN(S(=O)(=O)c3cccc(-c4noc(C)n4)c3)CC2)cc1`: the survival was 90% (inactive).
As to `Cc1ccc(S(=O)(=O)c2nc(-c3ccco3)oc2SCC(C)C)cc1`, the survival was 39% (inactive).
On to `O=C(Nc1ccc2nc3n(c(=O)c2c1)CCCCC3)C(=O)Nc1ccccc1F`, for which the survival was 69% (inactive).
For `O=S(=O)(c1ccccc1)c1nc(-c2ccccc2Cl)oc1N1CCCCCC1`, the survival is 14% (active).
In the case of `Cc1cc(=O)c2c(o1)CC(C)(C)CC2=O`, the survival is 110% (inactive).
The same measure for `CC(C)N(Cc1nc(-c2ccc(Cl)cc2)no1)C(=O)c1ccc(C(C)(C)C)cc1`: 0% (active); for `Cc1cccc(N2CCN(c3c4c(nc5nncn35)CCC4)CC2)c1C`: 84% (inactive); for `Cc1ccc(Sc2c(C)nn(C(=O)c3ccc(Cl)cc3)c2C)cc1`: 2% (active).
As to `O=C(c1ccc(F)cc1)n1nc(-c2ccc(Cl)cc2)nc1NCc1ccco1`, the survival is 76% (inactive).
Consider `CCc1ccc(CNC(=O)c2cc(=O)[nH]c3ccc(S(=O)(=O)N4CCCCC4)cc23)cc1`, for which the survival is 91% (inactive).
As to `CCc1ccccc1NC(=O)Cn1c(=O)ccc2cc(S(=O)(=O)N3CCCC3)ccc21`, the survival was 64% (inactive).
The value for `CCc1nn(CC(=O)Nc2ccc(NC(C)=O)cc2)c(=O)c2cc3sccc3n12` was 86% (inactive).
With `Cc1ccc(C2=Nc3ccccc3N(CC(=O)Nc3ccccc3F)C(=O)C2)cc1C`, the survival is 83% (inactive).
For the molecule `Cc1ccc(CSCC(=O)N2CCN(c3ccccc3F)CC2)cc1`, the survival was 45% (inactive).
For `Cc1ccc(NC(=O)Cc2coc3ccc(C(C)C)cc23)cc1Cl`, the survival is 53% (inactive).
`Clc1ccc(-c2nc3ccccn3c2Nc2ccc3c(c2)OCCO3)s1`: the survival was 79% (inactive).
With `Cc1[nH]c(=O)[nH]c(=O)c1/C=N\NC(=O)c1cc2ccccc2o1`, the survival was 111% (inactive).
For `CCc1ccc(OCc2nc(-c3ccc(-n4cccc4)cc3)no2)cc1`, the survival was 104% (inactive).
Take `O=C(NCCCN1CCCCC1)c1cc(Sc2ccc(Cl)cc2)nc2ccccc12`: the survival is -1% (active).
Regarding `COc1ccccc1CNc1nc2ccc(C)cc2n2nnnc12`, the survival was -1% (active).
The same measure for `CCN1CCN(CC2CCCCC2)CC1`: 102% (inactive); for `CCCN1C(=O)c2[nH]nc(-c3ccccc3O)c2C1c1cccc(OCc2ccccc2)c1` (configuration not stated): 42% (inactive).
As for `CCn1cc(C(=O)Nc2cccc(Cl)c2)c2cc(OC)c(OC)cc2c1=O`, the survival was 76% (inactive).
Turning to `COc1cc(NC(=O)CN(c2cc(C)cc(C)c2)S(=O)(=O)c2c(C)[nH]c(=O)[nH]c2=O)cc(OC)c1`, the survival was 83% (inactive).
Regarding `COc1ccc(Cc2nc3ccccc3n2Cc2ccccc2C)cc1`, the survival is 1% (active).
The value for `CCOC(=O)CSc1nc2ccc(NC(=O)c3ccc(Cl)cc3)cc2s1` was 90% (inactive).
